# Measurements published in PubChem BioAssay (EPA / NIEHS).
# Inconclusive results are not listed. Some compounds were tested as several samples or in several runs, with calls that do not always agree. Activity calls are given as the source filed them. Rule for the calls: active = hit-call score of the fitted dose curve at least 0.9, where 1 is the maximum; inconclusive = response in the unintended direction; inactive = score below 0.9.
# Tests used:
# [1] = NVS_IC_rCaBTZCHL: NovaScreen (NVS) Ion Channel Assay for Calcium Channel, Type L, Benzothiazepine Site (CaBTZCHL) (AID 2283337)
# Method in brief: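 Rat cortical membrane preparation incubated 1.5 h with compound and benzothiazepine-site radioligand; loss of filter-bound counts versus DMSO marks displacement. Initial duplicate testing at 25 uM, actives followed up in concentration series.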
# NCBI gene 100848466 = assay: NVS_NR_bPR: NovaScreen (NVS) Nuclear Receptor Binding Assay for bovine Progextron Receptor (PR) (AID 2283343);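 for AC50: actives lower bound radioligand signal below DMSO meaning displacement of the label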
# Protocol: NVS_NR_bPR is a biochemical, single-readout assay that uses extracted gene-proteins from Bovine uterine membranes in a tissue-based cell-free assay. Measurements were taken 18 hours after chemical dosing in a 96-well plate.NVS_NR_bPR is one of one assay component(s) measured or calculated from the NVS_NR_bPR assay. It is designed to make measurements of radioligand binding, a form of binding reporter, as detected with scintillation counting signals by Lysate-based radiodetection technology.Data from the assay component NVS_NR_bPR was analyzed into 1 assay endpoint. This assay endpoint, NVS_NR_bPR, was analyzed in the positive analysis fitting direction relative to DMSO as the negative control and baseline of activity. Using a type of binding reporter, loss-of-signal activity can be used to understand changes in the binding as they relate to the gene PGR. Furthermore, this assay endpoint can be referred to as a primary readout, because the performed assay has only produced 1 assay endpoint. To generalize the intended target to other relatable targets, this assay endpoint is annotated to the nuclear receptor intended target family, where the subfamily is steroidal.
# Binding assays used specific radioligands (tritiated, iodinated) with non-radioactive competitive displacement ligands in agonist or antagonist protocols (as indicated) and various reference compounds and inhibitors to titrate specific binding to receptors and transporters. Most enzyme assays (CYPs, kinases, phosphatases, proteases, HDACs) used recombinant protein and specific substrates (fluorescence mostly, some colorimetric and radioactive) and inhibitors, followed by a biochemical separation of substrate and product. All assays for the biochemical HTS were initially run in duplicate at a single concentration (10 uM for CYP450 assays and 25 uM for all others). […] Each assay was run with positive and negative controls, and concurrent controls on every plate. The follow-up (secondary) screen tested active chemical-pairs in concentration series, as well as a few additional assays not tested in the primary screen, some selected negative inactives, and several cases re-run in the concentration series for confirmatory purposes.
# [2] = target: Estrogen receptor (Homo sapiens) (UniProt P03372); assay: NVS_NR_hER: NovaScreen (NVS) Nuclear Receptor Binding Assay for human Estrogen Receptor (ER) (AID 2283348)
# Method in brief: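 Cell-free MCF7-derived ER preparation, specific radioligand displaced by test compound, read by scintillation counting 18 h post-dosing. Duplicate single-point 25 uM screen, then concentration-response confirmation; DMSO baseline.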
# [3] = tested on: guinea pig Histamine Receptor (H2), gene 100729734; assay: NVS_GPCR_gH2: NovaScreen (NVS) G Protein-Coupled Receptor Assay for guinea pig Histamine Receptor (H2) (AID 2283342)
# Protocol: NVS_GPCR_gH2 is a biochemical, single-readout assay that uses extracted gene-proteins from Guinea pig striatal membranes in a tissue-based cell-free assay. Measurements were taken 1 hour after chemical dosing in a 96-well plate.NVS_GPCR_gH2 is one of one assay component(s) measured or calculated from the NVS_GPCR_gH2 assay. It is designed to make measurements of radioligand binding, a form of binding reporter, as detected with scintillation counting signals by Filter-based radiodetection technology.Data from the assay component NVS_GPCR_gH2 was analyzed into 1 assay endpoint. This assay endpoint, NVS_GPCR_gH2, was analyzed in the positive analysis fitting direction relative to DMSO as the negative control and baseline of activity. Using a type of binding reporter, loss-of-signal activity can be used to understand changes in the binding as they relate to the gene Hrh2. Furthermore, this assay endpoint can be referred to as a primary readout, because the performed assay has only produced 1 assay endpoint. To generalize the intended target to other relatable targets, this assay endpoint is annotated to the gpcr intended target family, where the subfamily is rhodopsin-like receptor.
# Binding assays used specific radioligands (tritiated, iodinated) with non-radioactive competitive displacement ligands in agonist or antagonist protocols (as indicated) and various reference compounds and inhibitors to titrate specific binding to receptors and transporters. Most enzyme assays (CYPs, kinases, phosphatases, proteases, HDACs) used recombinant protein and specific substrates (fluorescence mostly, some colorimetric and radioactive) and inhibitors, followed by a biochemical separation of substrate and product. All assays for the biochemical HTS were initially run in duplicate at a single concentration (10 uM for CYP450 assays and 25 uM for all others). Assay-chemical combinations meeting a pre-defined threshold (e.g., 30% inhibition and other criteria defined below) were then run in singleton concentration-response format with maximum concentration of 20 uM for CYPs and 50 uM for all others. Each assay was run with positive and negative controls, and concurrent controls on every plate. The follow-up (secondary) screen tested active chemical-pairs in concentration series, as well as a few additional assays not tested in the primary screen, some selected negative inactives, and several cases re-run in the concentration series for confirmatory purposes.
# [4] = target: bovine Estrogen Receptor (ER), ESR1 (gene 407238) (UniProt P49884); assay: NVS_NR_bER: NovaScreen (NVS) Nuclear Receptor Binding Assay for bovine Estrogen Receptor (ER) (AID 2283345);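 note: actives lower the bound radioligand count which means they displace the ER ligand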
# Method in brief: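 Cell-free radioligand binding with bovine uterine membrane extracts, read 18 hours after dosing by scintillation counting. Loss of signal versus DMSO baseline indicates displacement. Primary screen run in duplicate at 25 uM, actives followed in concentration series.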
# [5] = target: bovine Gamma-Aminobutyric Acid Type A Receptor Agonist (GABAR Agonist), GABRA1 (gene 780973) (UniProt P08219); assay: NVS_LGIC_bGABAR_Agonist: NovaScreen (NVS) Ligand-Gated Ion Channel Assay for bovine Gamma-Aminobutyric Acid Type A Receptor Agonist (GABAR Agonist) (AID 2283338)
# Method in brief: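 Radioligand binding to bovine cerebellar membranes in agonist format, read by filter-based scintillation counting after 1 h. Primary screen in duplicate at 25 uM, with actives followed in concentration series. Gain of signal versus DMSO.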
# [6] = target: human Constitutive Androstane Receptor (CAR), NR1I3 (gene 9970) (UniProt Q14994); assay: NVS_NR_hCAR_Antagonist: NovaScreen (NVS) Nuclear Receptor Binding Assay for human Constitutive Androstane Receptor Antagonism (CAR) (AID 2283344)
# Method in brief: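 Single 25 uM duplicate primary screen, with concentration-series follow-up on actives. Cell-free binding format run in antagonist mode, TR-FRET signal taken 1 h post-dose; activity is signal loss relative to DMSO.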
# [7] = target: chimpanzee Androgen Receptor (AR), AR (gene 747460) (UniProt O97775); assay: NVS_NR_cAR: NovaScreen (NVS) Nuclear Receptor Binding Assay for chimpanzee Androgen Receptor (AR) (AID 2283346);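 note: radioligand displacement from AR measured by scintillation counting in a cell-free assay; a loss of bound radioligand signal versus DMSO counts as binding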
# Method in brief: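 Cell-free competition binding with insect-cell (Sf9/Sf21) extracted chimpanzee AR; scintillation signal from lysate at 72 h. Screened in duplicate at 25 uM, then concentration-response for actives; fitting relative to DMSO.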
# [8] = target: rat Glutamate, MK-801 Agonist Site (GluNMDA_MK801), Grin1 (gene 24408) (UniProt P35439); assay: NVS_LGIC_rGluNMDA_MK801_Agonist: NovaScreen (NVS) Ligand-Gated Ion Channel Assay for rat Glutamate, MK-801 Agonist Site (GluNMDA_MK801) (AID 2283340)
# Protocol: NVS_LGIC_rGluNMDA_MK801_Agonist is a biochemical, single-readout assay that uses extracted gene-proteins from Rat forebrain membranes in a tissue-based cell-free assay. Measurements were taken 1.5 hours after chemical dosing in a 48-well plate.NVS_LGIC_rGluNMDA_MK801_Agonist is one of one assay component(s) measured or calculated from the NVS_LGIC_rGluNMDA_MK801_Agonist assay. It is designed to make measurements of radioligand binding, a form of binding reporter, as detected with scintillation counting signals by Filter-based radiodetection technology.Data from the assay component NVS_LGIC_rGluNMDA_MK801_Agonist was analyzed into 1 assay endpoint. This assay endpoint, NVS_LGIC_rGluNMDA_MK801_Agonist, was analyzed in the positive analysis fitting direction relative to DMSO as the negative control and baseline of activity. Using a type of binding reporter, gain-of-signal activity can be used to understand changes in the binding as they relate to the gene Grin1. Furthermore, this assay endpoint can be referred to as a primary readout, because the performed assay has only produced 1 assay endpoint. To generalize the intended target to other relatable targets, this assay endpoint is annotated to the ion channel intended target family, where the subfamily is ligand-gated ion channel. […]
# [9] = target: rat Glycine Receptor, Strychnine-sensitive (GlyRStrySens), Glra1 (gene 25674) (UniProt P07727); assay: NVS_LGIC_rGlyRStrySens: NovaScreen (NVS) Ligand-Gated Ion Channel Assay for rat Glycine Receptor, Strychnine-sensitive (GlyRStrySens) (AID 2283341)
# Protocol: NVS_LGIC_rGlyRStrySens is a biochemical, single-readout assay that uses extracted gene-proteins from Rat spinal cord membranes in a tissue-based cell-free assay. Measurements were taken 1 hour after chemical dosing in a 48-well plate.NVS_LGIC_rGlyRStrySens is one of one assay component(s) measured or calculated from the NVS_LGIC_rGlyRStrySens assay. It is designed to make measurements of radioligand binding, a form of binding reporter, as detected with scintillation counting signals by Filter-based radiodetection technology.Data from the assay component NVS_LGIC_rGlyRStrySens was analyzed into 1 assay endpoint. This assay endpoint, NVS_LGIC_rGlyRStrySens, was analyzed in the positive analysis fitting direction relative to DMSO as the negative control and baseline of activity. Using a type of binding reporter, loss-of-signal activity can be used to understand changes in the binding as they relate to the gene Glra1. Furthermore, this assay endpoint can be referred to as a primary readout, because the performed assay has only produced 1 assay endpoint. To generalize the intended target to other relatable targets, this assay endpoint is annotated to the ion channel intended target family, where the subfamily is ligand-gated ion channel. […]
# Sequence of chimpanzee Androgen Receptor (AR), AR (gene 747460) (O97775 whole entry, looked up): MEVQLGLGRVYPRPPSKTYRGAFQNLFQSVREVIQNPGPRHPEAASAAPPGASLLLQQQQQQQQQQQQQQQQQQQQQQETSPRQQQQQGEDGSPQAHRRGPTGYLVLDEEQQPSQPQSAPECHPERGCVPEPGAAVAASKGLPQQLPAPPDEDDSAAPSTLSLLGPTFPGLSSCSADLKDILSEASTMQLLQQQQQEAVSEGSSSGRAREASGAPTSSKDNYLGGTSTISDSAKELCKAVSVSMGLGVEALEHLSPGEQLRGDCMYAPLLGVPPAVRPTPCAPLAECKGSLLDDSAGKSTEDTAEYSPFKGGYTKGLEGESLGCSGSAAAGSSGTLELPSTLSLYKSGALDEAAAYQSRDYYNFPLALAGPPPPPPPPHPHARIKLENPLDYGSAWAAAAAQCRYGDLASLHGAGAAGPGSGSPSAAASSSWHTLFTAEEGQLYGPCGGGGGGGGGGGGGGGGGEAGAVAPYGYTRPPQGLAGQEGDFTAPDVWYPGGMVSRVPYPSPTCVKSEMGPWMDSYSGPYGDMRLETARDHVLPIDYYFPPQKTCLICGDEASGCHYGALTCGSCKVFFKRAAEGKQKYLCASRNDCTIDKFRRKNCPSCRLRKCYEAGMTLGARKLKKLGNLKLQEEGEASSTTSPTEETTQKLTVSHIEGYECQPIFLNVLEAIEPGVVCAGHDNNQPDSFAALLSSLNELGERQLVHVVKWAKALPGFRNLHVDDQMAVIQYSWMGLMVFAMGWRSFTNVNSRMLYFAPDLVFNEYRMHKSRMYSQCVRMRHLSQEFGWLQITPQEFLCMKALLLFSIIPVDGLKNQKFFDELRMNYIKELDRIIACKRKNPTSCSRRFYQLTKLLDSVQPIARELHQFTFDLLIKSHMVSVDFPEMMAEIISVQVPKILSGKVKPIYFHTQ
# Sequence of Estrogen receptor (Homo sapiens) (P03372 whole entry, looked up): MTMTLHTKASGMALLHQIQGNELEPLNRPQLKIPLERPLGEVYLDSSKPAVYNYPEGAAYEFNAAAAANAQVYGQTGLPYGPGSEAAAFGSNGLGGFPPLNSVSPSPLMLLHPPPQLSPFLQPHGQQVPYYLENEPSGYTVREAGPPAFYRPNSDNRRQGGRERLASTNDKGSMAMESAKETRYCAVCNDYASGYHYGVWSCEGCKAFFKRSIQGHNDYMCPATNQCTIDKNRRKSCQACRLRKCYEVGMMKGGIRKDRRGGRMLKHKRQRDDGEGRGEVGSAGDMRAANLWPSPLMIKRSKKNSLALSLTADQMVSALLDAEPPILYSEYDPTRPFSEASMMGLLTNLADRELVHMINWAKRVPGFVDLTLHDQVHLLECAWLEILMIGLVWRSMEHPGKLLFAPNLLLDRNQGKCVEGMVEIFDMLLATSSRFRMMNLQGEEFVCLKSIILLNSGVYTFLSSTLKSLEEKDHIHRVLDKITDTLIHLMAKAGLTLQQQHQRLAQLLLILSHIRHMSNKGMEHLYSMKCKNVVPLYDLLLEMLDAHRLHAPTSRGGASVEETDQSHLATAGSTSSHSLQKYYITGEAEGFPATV
# Sequence of bovine Gamma-Aminobutyric Acid Type A Receptor Agonist (GABAR Agonist), GABRA1 (gene 780973) (P08219 whole entry, looked up): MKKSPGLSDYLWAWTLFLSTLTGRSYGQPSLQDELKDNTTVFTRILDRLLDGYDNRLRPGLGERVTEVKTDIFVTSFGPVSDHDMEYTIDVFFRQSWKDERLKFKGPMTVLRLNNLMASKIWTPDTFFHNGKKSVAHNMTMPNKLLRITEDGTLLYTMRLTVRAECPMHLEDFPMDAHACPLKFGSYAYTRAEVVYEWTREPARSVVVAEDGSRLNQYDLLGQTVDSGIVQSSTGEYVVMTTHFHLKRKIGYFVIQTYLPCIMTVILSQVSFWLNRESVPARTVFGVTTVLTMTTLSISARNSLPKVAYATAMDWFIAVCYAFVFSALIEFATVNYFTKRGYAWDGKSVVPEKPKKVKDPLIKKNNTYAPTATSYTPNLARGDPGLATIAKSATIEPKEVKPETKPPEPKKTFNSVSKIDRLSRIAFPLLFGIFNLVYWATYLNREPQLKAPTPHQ
# Sequence of human Constitutive Androstane Receptor (CAR), NR1I3 (gene 9970) (Q14994 whole entry, looked up): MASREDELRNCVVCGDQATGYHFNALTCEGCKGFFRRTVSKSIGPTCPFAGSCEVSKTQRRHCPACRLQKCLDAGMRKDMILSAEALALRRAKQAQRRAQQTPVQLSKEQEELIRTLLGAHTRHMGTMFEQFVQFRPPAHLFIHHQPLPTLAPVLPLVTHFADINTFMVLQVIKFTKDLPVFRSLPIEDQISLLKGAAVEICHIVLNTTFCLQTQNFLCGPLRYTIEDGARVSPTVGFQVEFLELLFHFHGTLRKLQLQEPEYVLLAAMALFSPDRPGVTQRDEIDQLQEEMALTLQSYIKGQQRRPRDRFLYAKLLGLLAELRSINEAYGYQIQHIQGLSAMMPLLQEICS
# Sequence of bovine Estrogen Receptor (ER), ESR1 (gene 407238) (P49884 whole entry, looked up): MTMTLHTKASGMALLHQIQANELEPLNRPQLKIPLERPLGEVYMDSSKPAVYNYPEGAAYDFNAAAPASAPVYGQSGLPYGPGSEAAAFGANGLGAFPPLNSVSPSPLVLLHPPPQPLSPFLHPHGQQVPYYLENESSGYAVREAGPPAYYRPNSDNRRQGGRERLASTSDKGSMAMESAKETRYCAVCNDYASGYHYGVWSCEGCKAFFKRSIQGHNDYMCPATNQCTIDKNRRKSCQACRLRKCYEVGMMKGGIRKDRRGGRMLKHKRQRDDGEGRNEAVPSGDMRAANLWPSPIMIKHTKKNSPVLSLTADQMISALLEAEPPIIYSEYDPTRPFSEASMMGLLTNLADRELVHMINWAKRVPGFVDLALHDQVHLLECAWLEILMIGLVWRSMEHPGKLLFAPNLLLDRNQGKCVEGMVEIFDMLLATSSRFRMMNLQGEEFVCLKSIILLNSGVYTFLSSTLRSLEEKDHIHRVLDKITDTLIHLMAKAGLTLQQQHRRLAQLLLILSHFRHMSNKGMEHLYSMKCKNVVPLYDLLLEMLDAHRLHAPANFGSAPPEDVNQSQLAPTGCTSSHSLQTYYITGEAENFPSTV
# Sequence of rat Glycine Receptor, Strychnine-sensitive (GlyRStrySens), Glra1 (gene 25674) (P07727 whole entry, looked up): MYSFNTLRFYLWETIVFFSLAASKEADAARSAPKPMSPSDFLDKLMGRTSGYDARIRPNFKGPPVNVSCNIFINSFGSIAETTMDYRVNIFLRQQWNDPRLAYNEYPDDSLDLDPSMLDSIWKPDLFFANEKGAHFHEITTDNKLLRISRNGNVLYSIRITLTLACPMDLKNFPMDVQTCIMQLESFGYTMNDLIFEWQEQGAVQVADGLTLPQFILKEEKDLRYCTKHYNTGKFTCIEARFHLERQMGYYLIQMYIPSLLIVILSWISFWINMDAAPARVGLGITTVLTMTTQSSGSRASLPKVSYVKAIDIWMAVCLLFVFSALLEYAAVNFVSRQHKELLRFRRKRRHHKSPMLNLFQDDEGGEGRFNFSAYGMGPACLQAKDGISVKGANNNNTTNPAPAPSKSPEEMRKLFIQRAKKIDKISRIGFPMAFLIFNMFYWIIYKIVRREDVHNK
smiles,measurement,setting,value
CC(C)C(=O)Nc1ccc([N+](=O)[O-])c(C(F)(F)F)c1,outcome,[1],inactive
same,outcome,NCBI gene 100848466,inactive
same,outcome,[2],inactive
COc1cc(C(C)C)c2c(c1)S(=O)(=O)N(COc1cc(=O)n3cccc(OCCN4CCCCC4)c3n1)C2=O,AC50,[1],3.14 µM (active)
same,AC50,[3],3.13 µM (active)
same,outcome,[2],inactive
CCc1cccc(CC)c1N,AC50,[2],10 µM (active)
Cc1cccc(O)c1C,outcome,[4],inactive
same,outcome,[2],inactive
COS(C)(=O)=O,outcome,[4],inactive
same,outcome,[2],inactive
CCc1ccc(O)c(C(C)(C)C)c1,outcome,[5],inactive
same,outcome,[2],inactive
Cc1ncc([C@@H](CCCCCCc2ccc3c(n2)NCCC3)CC(=O)O)cn1,AC50,[3],25 µM (active)
CCCC(CCC)C(=O)O,outcome,[2],inactive
OC[C@H]1O[C@@H]2O[C@H]3[C@H](O)[C@@H](O)[C@@H](O[C@H]4[C@H](O)[C@@H](O)[C@@H](O[C@H]5[C@H](O)[C@@H](O)[C@@H](O[C@H]6[C@H](O)[C@@H](O)[C@@H](O[C@H]7[C@H](O)[C@@H](O)[C@@H](O[C@H]1[C@H](O)[C@H]2O)O[C@@H]7CO)O[C@@H]6CO)O[C@@H]5CO)O[C@@H]4CO)O[C@@H]3CO,AC50,[4],1.18 µM (active)
same,AC50,[2],0.472 µM (active)
CCCCC(CC)C(=O)OCCOCCOCCOC(=O)C(CC)CCCC (configuration not stated),outcome,[6],inactive
same,outcome,[4],inactive
same,outcome,[2],inactive
CCCCCCCCCC,outcome,[4],inactive
Nc1ccn([C@@H]2O[C@H](CO)[C@@H](O)[C@@H]2O)c(=O)n1,AC50,[2],22.5 µM (active)
C[C@]12C=CC(=O)C=C1CC[C@H]1[C@@H]3C[C@@H](O)[C@](O)(C(=O)CO)[C@@]3(C)C[C@H](O)[C@@]12F,outcome,[4],inactive
same,AC50,[7],32.6 µM (active)
same,AC50,[2],38.3 µM (active)
c1ccc2c(c1)-c1cccc3c1c-2cc1ccccc13,outcome,[7],inactive
CCn1nc(C)c2c1C(=O)NCC(c1ccc(O)cc1)=N2,outcome,[1],inactive
same,outcome,[3],inactive
CCCCCCOC(=O)CC(CC(=O)OCCCCCC)(OC(=O)CCC)C(=O)OCCCCCC,outcome,[5],inactive
C=CCc1cc(S(=O)(=O)c2ccc(O)c(CC=C)c2)ccc1O,outcome,[1],inactive
same,outcome,NCBI gene 100848466,inactive
same,AC50,[4],19.1 µM (active)
same,AC50,[7],33.1 µM (active)
same,AC50,[2],12.5 µM (active)
same,outcome,[2],inactive
CCCCCCCCCCCCCCCCOS(=O)(=O)O,outcome,[6],inactive
O=C(O)c1cccc(C[C@@H]2COc3ccc(OCc4nc5cc(F)ccc5s4)cc3[C@@H]2O)c1,outcome,[4],inactive
same,AC50,[7],20.8 µM (active)
c1ccc(C(O[C@@H]2CCCN(CCc3ccc4c(c3)OCO4)C2)c2ccccc2)cc1,AC50,[1],0.428 µM (active)
same,outcome,[8],inactive
same,AC50,[3],0.337 µM (active)
same,outcome,[4],inactive
same,outcome,[7],inactive
same,outcome,[2],inactive
CCN(CC)C(=S)SSC(=S)N(CC)CC,outcome,[2],inactive
Cc1nccn1-c1ccc(Sc2cccc(C3(C(N)=O)CCOCC3)c2)cc1,outcome,[1],inactive
same,outcome,[3],inactive
same,AC50,NCBI gene 100848466,7.1 µM (active)
OC(Cn1cncn1)(Cn1cncn1)c1ccc(F)cc1F,outcome,[5],inactive
Cn1cc[nH]c1=S,outcome,NCBI gene 100848466,inactive
NC(=O)N1c2ccccc2C=Cc2ccccc21,outcome,[5],inactive
same,outcome,[4],inactive
O=C1CN(N=Cc2ccc([N+](=O)[O-])o2)C(=O)N1,outcome,[5],inactive
OCC(CO)(CO)CO,outcome,[4],inactive
same,AC50,[2],3.49 µM (active)
CC(=O)c1ccccc1,outcome,[5],inactive
O=c1[nH]cnc2c1ncn2[C@H]1CC[C@@H](CO)O1,outcome,[6],inactive
O=C(O)c1ccc2c(c1)nc(C(=O)NC1CCN(C3CC3)CC1)n2Cc1cc(-c2ccc(Cl)s2)on1,outcome,[6],inactive
CCCCCCCCN(C)C,outcome,[1],inactive
NNC(=O)c1ccncc1,outcome,[2],inactive
Cc1nc(-c2ccccn2)ncc1C(=O)Nn1cc(C)c2cc(F)ccc21,outcome,[6],inactive
CCCCCCCC1CCC(=O)O1 (configuration not stated),outcome,[9],inactive
